Experimental data published in PubChem BioAssay (NCI).
This is part of a sample that, as a whole, favours compounds with a hit. Of some 79,000 tested, about 15% had one in any assay. The source made the active and inactive calls. Cut-off read from the data, not from the text of the source: active = growth inhibition above about 70%; inactive = the rest.

Key:
[1] = NCI Yeast Anticancer Drug Screen. Data for the rad50 strain (AID 155);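 note: 0% = growth of vehicle-only cultures of the same strain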; details: S. cerevisiae rad50 strain growth inhibition; at 50.0 µM; hits give high values
Summary of the method: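 DNA repair mutant yeast, compound exposure, growth read-out; inhibition is taken relative to vehicle.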

[2] = NCI Yeast Anticancer Drug Screen. Data for the mec2-1 strain (AID 157); details: S. cerevisiae mec2-1 strain, at 50.0 µM, hits give high values
Summary of the method: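 Yeast mec2-1 mutant treated with compound. Readout: growth inhibition vs vehicle controls.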

[3] = NCI Yeast Anticancer Drug Screen. Data for the sgs1 mgt1 strain (AID 161);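 note: 0% = growth of cultures given vehicle only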; details: S. cerevisiae sgs1 mgt1 strain, at 50.0 µM, hits give high values
Summary of the method: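 Genetically altered yeast, compound exposure, growth inhibition relative to vehicle.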

[4] = NCI Yeast Anticancer Drug Screen. Data for the cln2 rad14 strain (AID 165);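 note: 0% = growth equal to vehicle treated cultures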; details: S. cerevisiae cln2 rad14 strain, at 50.0 µM, hits give high values
Summary of the method: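 cln2 rad14 yeast strain; compound exposure; growth inhibition read vs vehicle controls.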

[5] = NCI Yeast Anticancer Drug Screen. Data for the bub3 strain (AID 167); details: S. cerevisiae bub3 mutant strain, at 50.0 µM, hits give high values
Summary of the method: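 In this screen, a yeast mutant lacking normal mitotic checkpoint function is challenged with compound. Relative growth versus vehicle gives the inhibition value.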

[6] = NCI Yeast Anticancer Drug Screen. Data for the mlh1 rad18 strain (AID 175); details: S. cerevisiae mlh1 rad18 strain growth inhibition; at 50.0 µM; hits give high values
Summary of the method: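 Yeast w/ defined DNA-repair lesions; compound exposure; growth vs vehicle controls → % inhibition.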

Measured: growth inhibition

O=C(OCCN1C(=O)c2cccc3c(Br)ccc(c23)C1=O)OCc1ccccc1
active: [1] 86.2% | [6] 70.3%
inactive: [2] 48.5% | [3] 60.1% | [4] 49.4% | [5] 61.7%

CN1/C(=C\N=O)C(C)(C)N(O)C1(C)C
inactive: [1] 16.6% | [2] -13.9% | [3] 2.55% | [4] 17.2% | [5] 5.85% | [6] -85.7%

NCCCCCS(=O)(=O)O
inactive: [1] 17.4% | [2] -1.15% | [3] -0.85% | [4] 4.05% | [5] -0.65% | [6] 8.65%

CCOC(=O)COS(=O)(=O)C(F)(F)F
inactive: [1] 21.6% | [2] -12.7% | [3] -11.4% | [4] 2.95% | [5] 3.5% | [6] -10.7%

CCOC(=O)c1c(O)c(Cc2ccccc2)c(=O)n2c1[nH]c1cc(C)c(C)cc12
inactive: [1] 26.6% | [2] 26.2% | [3] 12.2% | [4] 15.5% | [5] -0.95% | [6] -1%

Ic1ccc(N=Cc2cccs2)cc1
inactive: [1] 5.1% | [2] -1.85% | [3] 21.6% | [4] 6.8% | [5] 10.8% | [6] 21.8%

Cc1nnnn1[C@H]1C(C#N)CC2[C@@H]3CCC4=Cc5nnnn5CC[C@]4(C)C3CC[C@@]21C (stereo not given in full)
inactive: [1] 23.3% | [2] 27.4% | [3] 23% | [4] 16.6% | [5] 13.2% | [6] 25.2%

COC(=O)C1OC(O[C@H]2CC[C@]3(C)[C@H]4CC=C5[C@@H]6CC(C)(C)CC[C@]6(C(=O)OC)[C@H](O)C[C@@]5(C)[C@]4(C)CC[C@H]3C2(C)C)C(O)C(O)C1O (stereo not given in full)
inactive: [1] 14.4% | [2] 37.6% | [3] 26.6% | [4] 26.4% | [5] 21.4% | [6] 33.4%

C/C(CCC1CCCCC1)=N/Nc1ccc([N+](=O)[O-])cc1[N+](=O)[O-]
inactive: [1] 24% | [2] 8.9% | [3] 22.8% | [4] 16.5% | [5] 6.95% | [6] 5.55%

CN(C)CCSCC(=O)N1c2ccccc2Sc2ccccc21
inactive: [1] -7.7% | [2] -8.5% | [3] -5.8% | [4] -41.2% | [5] 3% | [6] -4.8%

CC1=CC[C@H]2C(C)=CC[C@@H](C(C)C)[C@@H]2C1
inactive: [1] 10.4% | [2] 6.05% | [3] 24.2% | [4] 21.6% | [5] 13.1% | [6] 17.4%

CC(C)CC(=O)NC(C(=O)NC(C(=O)NC(CC(C)C)C(O)CC(=O)NC(C)C(=O)NC(CC(C)C)C(O)CC(=O)O)C(C)C)C(C)C (stereo not given)
inactive: [1] 5.8% | [2] -18.4% | [3] -20.9% | [4] 7.6% | [5] 5.95% | [6] -9.75%

O=Cc1cccc2ccc3cccc(C(=O)O)c3c12
inactive: [1] 34% | [2] 12% | [3] 17.9% | [4] 13.2% | [5] 30.1% | [6] -8.7%

COc1ccc(C2N(NC(=O)c3ccncc3)C(=O)CS2(=O)=O)cc1F (stereo not given)
inactive: [1] -3.95% | [2] -12.6% | [3] -11.8% | [4] -1.55% | [5] 0.75% | [6] 0.95%

C=CCNC(=S)Nc1cc(Cl)ccc1OC
inactive: [1] 6.15% | [2] 8.45% | [3] -2.45% | [4] -5.45% | [5] 1.2% | [6] 7.1%

CCOC(=O)C(NC(=O)CC)(Nc1ccc(S(=O)(=O)Nc2ncccn2)cc1)C(F)(F)F (stereo not given)
inactive: [1] -19.4% | [2] -14.9% | [3] -10.5% | [4] 20.1% | [5] -9.55% | [6] -7.05%

CNCC(O)(C(=O)O)C(=O)O
inactive: [1] -12.6% | [2] -45.9% | [3] -32.9% | [4] 6.05% | [5] -29.1% | [6] -7.95%

NS(=O)(=O)c1cc2c(cc1Cl)NC(C(=O)NNC(=O)c1ccncc1)=NS2(=O)=O
inactive: [1] -1.6% | [2] -16.5% | [3] -4.8% | [4] 1.3% | [5] -11.9% | [6] -20.4%

COC(=O)CCCCCCCCCCCCC1C=CCC1 (stereo not given)
inactive: [1] 8.9% | [2] -31.1% | [3] 11.4% | [4] 9.25% | [5] -5.85% | [6] 4.25%

CC(=O)Oc1cc2oc([O-])c[n+]2c2ccccc12
inactive: [1] 28.6% | [2] 14.2% | [3] 22.7% | [4] 5.45% | [5] 12.6% | [6] 0.95%

CN(Cc1ccccc1)c1ccc(C(=O)O)cc1
inactive: [1] -2.65% | [2] 2.3% | [3] -5.55% | [4] -19% | [5] -23.6% | [6] 7%

CC(C)=CCCC(=O)C(c1nc2n(c1O)C(=N)N=N2)c1nc2n(c1O)C(=N)N=N2 (stereo not given)
inactive: [1] 12.1% | [2] 7.65% | [3] 2.1% | [4] 7.9% | [5] 5.55% | [6] 20.6%

COc1cc(NC(C)=O)c2[nH]c3c(C)cc(NC(C)=O)c(C)c3c2c1
inactive: [1] -25.6% | [2] -55.1% | [3] -67.2% | [4] -34.5% | [5] -27.6% | [6] -56.7%

O=C(NCCCl)Nc1[nH]c(=O)ncc1Cl
inactive: [1] -12.2% | [2] -13.2% | [3] -16.5% | [4] -30.6% | [5] -12.4% | [6] -3.15%

O=C1Oc2cc3c(c4cccc1c24)O[C@H](c1ccccc1)[C@@H](c1ccccc1)[C@@H]3c1ccc(Cl)cc1
inactive: [1] -2.95% | [2] 11.2% | [3] -2.4% | [4] -5.15% | [5] 3.3% | [6] 9.3%

[Cl][Pt+2][Cl].[NH-]c1cccc(C(F)(F)F)c1.[NH-]c1cccc(C(F)(F)F)c1
inactive: [1] 2.1% | [2] 12.2% | [3] -6.35% | [4] 7.05% | [5] -22.8% | [6] -11.9%

O=C1OC(c2ccc([N+](=O)[O-])cc2)=N/C1=C\c1cccc([N+](=O)[O-])c1
inactive: [1] 23.1% | [2] 20.9% | [3] 36.2% | [4] 38.2% | [5] 22.1% | [6] 52%

O=C(O)CCC(CCC(=O)O)(C(=O)O)c1ccccc1
inactive: [1] -20.1% | [2] -6.5% | [3] -8.75% | [4] -42.1% | [5] -1.65% | [6] -7.8%

O=C1c2ccccc2C(=O)N1CCOCCOCCN1C(=O)c2ccccc2C1=O
inactive: [1] -8.15% | [2] -6% | [3] -17% | [4] -20.7% | [5] -2.7% | [6] 20.4%

CON[N+]([O-])=NC(C)C
inactive: [1] 27.6% | [2] 6.3% | [3] 21.6% | [4] 11.5% | [5] 17% | [6] 21.8%

CCC1(CCC#N)CCC(N)=CC1=O (stereo not given)
inactive: [1] 21.9% | [2] 17.3% | [3] 7.9% | [4] -50% | [5] -6.2% | [6] -0.75%

CCOP(=O)(OCC)c1c(C(=O)OC)cc(=O)[nH]c1-c1ccc(C)cc1
inactive: [1] 44.9% | [2] 23.4% | [3] 40% | [4] 25.2% | [5] 53.7% | [6] 61.3%

Cc1cc(NC(C)C)c(C)cc1NC(C)C
inactive: [1] 49% | [2] 31.9% | [3] 47.1% | [4] 21.8% | [5] 33.5% | [6] 43.8%

CC1(C)C(c2ccccc2)=NN(O)c2ccccc21
inactive: [1] -22.3% | [2] -15.8% | [3] 0.25% | [4] 15.4% | [5] -4.5% | [6] -9.4%

Cc1ccc(NC(=O)CCC(=O)C(C)C(=O)c2ccccc2)cc1C (stereo not given)
inactive: [1] -72.1% | [2] -7.6% | [3] -14.3% | [4] -55.7% | [5] -12.8% | [6] -9.4%

COc1cc(CCl)c(OC)cc1Cl
inactive: [1] 8.6% | [2] 0.9% | [3] -1.4% | [4] -35.6% | [5] 13.6% | [6] -28.4%

CC(C)(O)C(Cc1ccccc1)c1ccccc1 (stereo not given)
inactive: [1] 0.55% | [2] 7.9% | [3] -16.1% | [4] -2.1% | [5] -23.6% | [6] 0.8%

O=C(N/C(=C\c1ccccc1)C(=O)N1CCNCC1)c1ccccc1
inactive: [1] -1% | [2] 5.3% | [3] 0.65% | [4] -26.8% | [5] 1.15% | [6] 9.65%

Cc1cccc(/C=N/NC(=S)NCCc2ccccn2)n1
inactive: [1] -17.4% | [2] -33.8% | [3] 14.2% | [4] 0.8% | [5] 9.55% | [6] -2.85%

O=C1C(n2ccc(=O)[nH]c2=O)CCN1CCCl (stereo not given)
inactive: [1] 0.2% | [2] 1.35% | [3] 2.65% | [4] -23.5% | [5] 14.1% | [6] 12.5%
